Results filed as inconclusive are left out. Where a call stands in place of a potency, no number is given. Activity calls are given as the source filed them. The call rests on the fitted dose curve; in most records, active means well fitted cell-killing curve with a large enough effect; inconclusive means small, poorly fitted or top-dose-only effect; inactive means no such curve, though single readings can be large or run the other way.
Test: qHTS of pediatric cancer cell lines to identify multiple opportunities for drug repurposing: Primary screen for SJ-GBM2 cells (AID 1347091)
Settings: SJ-GBM2 viability, CellTiter-Glo luminescence, 48 h; series mostly up to 46 µM
Text: Drug repurposing or repositioning has been offered as a strategy for drug development in oncology programs. This approach has special potential for childhood cancers and other rare or orphan diseases, where the expected return on new drug development has been a disincentive to pharmaceuticals.
In this project we exploit the poly-pharmacology of drugs to discover new indications via phenotypic screening of a panel of 19 well-characterized cell lines derived from solid tumors seen in children and adolescents. The goal is to identify approved drugs with previously unrecognized anticancer properties that has the potential to reveal new mechanisms and biological processes involved in carcinogenesis or drug resistance. We employed a titration-based paradigm (quantitative high-throughput screening or qHTS), where all compounds were tested at multiple concentrations for their effect on cell viability. Concentration-response curves (CRCs) were derived directly from the primary screen, and both potency and efficacy values were used to identify compounds with robust bioactivity profiles. We screened the NIH Chemical Genomics Center (NCGC) Pharmaceutical Collection (NPC) and Mechanism Interrogation Plate (MIPE) small molecule collections of approved and investigational compounds against these cell lines; and measured metabolically active cells after 48 hours of compound treatment as a proxy for cell viability.
Assay Submitter: Nathalia J. Martinez, National Center for Advancing Translational Sciences, National Institutes of Health, Rockville, MD, USA; email: natalia.martinez@nih.gov
[1] Shen, M et al. Quantitative high-throughput phenotypic screening of pediatric cancer cell lines identifies multiple opportunities for drug repurposing. Oncotarget 2017 Dec 19;9(4):4758-4772. PMID 29435139.
The cells were obtained from University of North Carolina (UNC), Pediatric Preclinical Testing Program (PPT), and Coriell Institute (CI).
qHTS cell viability assay:
Cells were assayed in growth media at a density of 500-1,000 cells/well. Five microliters of cells were dispensed into 1,536-well, white, solid-bottom, TC-treated plates (Greiner Bio One) using a multidrop dispenser and incubated at 37 degrees C, 5% CO2, under a humidified atmosphere for 5 hours. Twenty-three nanoliters of compounds and controls (neutral control DMSO or positive control bortezomib at final concentration of 2.3 µM) were subsequently transferred by Kalypsys pintool. For primary screens, the MIPE collection was tested at 11-point dilutions (final concentrations range from 0.78 nM to 46 µM) and the NPC collection at 8-point dilutions (final concentrations range from 0.59 nM to 46 µM). Compounds tested in follow-up screens were assayed at 11-point dilutions. Cells were incubated for 48 hours, followed by addition of 3 uL of CellTiter-Glo (Promega). After a 15 min incubation at room temperature, samples were analyzed for luminescence intensity using a ViewLux High-throughput CCD imager equipped with clear filters.
Potency means the concentration at half of the fitted maximal effect.

SMILES | Potency
NC(=O)C1(N2CCCCC2)CCN(CCCC(=O)c2ccc(F)cc2)CC1 | inactive
OCCOCCN1CCN(C2=Nc3ccccc3Sc3ccccc32)CC1 | inactive
C/C=C/C=N/NC(=O)c1ccncc1 | inactive
CCCCC(CC)COC(=O)/C=C/c1ccc(OC)cc1 (stereo not given) | inactive
COc1cc(C)nc(-n2nc(C)cc2OC)n1 | inactive
CC(C)[C@@H]1CC[C@@H](C)CC1=O | inactive
CNCCc1ccccn1 | inactive
COc1cc([C@H]2Oc3cc([C@H]4Oc5cc(O)cc(O)c5C(=O)[C@@H]4O)ccc3O[C@@H]2CO)ccc1O | inactive
Cc1cn([C@H]2C[C@H](F)[C@@H](CO)O2)c(=O)[nH]c1=O | inactive
CCNC(=O)NCc1cccc(Cl)c1 | inactive
OC1C(O)C(O)C(O)C(O)C1O (stereo not given) | inactive
CC1(C)OC[C@@H]2O[C@@]3(C(=O)O)OC(C)(C)O[C@H]3[C@@H]2O1 | inactive
Cc1cc(C)cc(OCC2CNC(=O)O2)c1 (stereo not given) | inactive
CCCCc1cc2ccccc2c(OCCN(C)C)n1 | inactive
CCOCCn1c(N2CCCN(C)CC2)nc2ccccc21 | inactive
CCOC(=O)Nc1ccc2c(c1)N(C(=O)CCN1CCOCC1)c1ccccc1S2 | inactive
OC(C#CCN1CCCC1)(c1ccccc1)c1ccccc1 | inactive
C[C@]12CCC(=O)C=C1C=C[C@@H]1[C@@H]2CC[C@@]2(C)[C@H]1CC[C@@]21CCC(=O)O1 | inactive
COc1cc(O)c(C(=O)c2ccccc2)cc1S(=O)(=O)O | inactive
Cc1cc2c(OCC(CNC(C)(C)C)OC(=O)c3ccccc3)cccc2[nH]1 (stereo not given) | inactive

SMILES | Potency
COc1cc(C(=O)N2CCCCCCC2)cc(OC)c1OC | inactive
CC(=O)Nc1ncc([N+](=O)[O-])s1 | inactive
CCCCN1C[C@H](O)[C@@H](O)[C@H](O)[C@H]1CO | inactive
CN1CCN(c2c(F)cc3c(=O)c(C(=O)O)cn4c3c2SCC4)CC1 | inactive
CCCCNC(=O)NS(=O)(=O)c1ccc(N)cc1 | inactive
CN(CCCN1c2ccccc2CCc2ccccc21)CC(=O)c1ccc(Cl)cc1 | inactive
Cc1c(-c2ccccc2)oc2c(C(=O)OCCN3CCCCC3)cccc2c1=O | inactive
CO[C@]12C[C@@H](COC(=O)c3cncc(Br)c3)CN(C)[C@@H]1Cc1cn(C)c3cccc2c13 | inactive
O=C(CCN1CCN2CCCC2C1)N1c2ccccc2Sc2ccc(Cl)cc21 (stereo not given) | inactive
C[C@H]1O[C@@H](O[C@H]2CC[C@@]3(C)[C@H](CC[C@@H]4[C@@H]3C[C@@H](O)[C@]3(C)[C@@H](C5=CC(=O)OC5)CC[C@]43O)C2)C[C@H](O)[C@@H]1O[C@H]1C[C@H](O)[C@H](O[C@H]2C[C@H](O)[C@H](O[C@@H]3O[C@H](CO)[C@@H](O)[C@H](O)[C@H]3O)[C@@H](C)O2)[C@@H](C)O1 | 84.1 nM (active)
O=C(N/N=C/c1ccc([N+](=O)[O-])o1)c1ccc(O)cc1 | inactive
Clc1cccc(C(c2ccc3nc[nH]c3c2)n2ccnc2)c1 (stereo not given) | inactive
CC(C(=O)O)c1cccc(Oc2ccccc2)c1 (stereo not given) | inactive
Nc1ccc(C(=O)NCC(=O)O)cc1 | inactive
CN(C)C(=O)Nc1ccc(Cl)c(Cl)c1 | inactive
CC(C)(C)CC(C)(C)c1ccc(O)c(-n2nc3ccccc3n2)c1 | inactive
CCCCNc1ccc(C(=O)OCCOCCOCCOCCOCCOCCOCCOCCOCCOC)cc1 | inactive
CC(=O)OCC(=O)[C@H]1CC[C@H]2[C@@H]3CCC4=CC(=O)CC[C@]4(C)[C@H]3CC[C@]12C | inactive
CCOC(=O)c1ccc(N)cc1 | inactive
CN(C)CCN1C(=O)c2ccccc2N(C)c2ccccc21 | inactive

From PubChem BioAssay (NCATS)
